FMDV FLuc: shows antiviral activity against foot and mouth disease virus | FMDV antiviral cell assay, firefly luciferase signal | Potency, µM (series often up to 57.5 µM), most hits filed as inhibitors | actives 0.23% (n = 120,000) | AID 1745856; also: nearly all actives have a fitted effect of over 60% in size
FMDV RLuc: antivirals against foot and mouth disease virus replicon | FMDV replicon cells, Renilla luciferase signal | Potency, µM (titrated, usually from 57.5 µM), usual class: inhibitors | actives 0.32% (n = 120,000); also: nearly all actives have a fitted effect of over 55% in size
Hits are given with their value; – = inactive; ? = inconclusive; [ ] = another dose, or the depositor's remark. Sampled rows, rich in hits. Any-hit rate of the full collection: about 0.4%. Calls follow the shape of the full dose curve.

SMILES	FMDV FLuc	FMDV RLuc
O=C(Nc1nnc(SCc2ccccc2)s1)c1cc(=O)c2ccccc2o1	–	–
CN(CCNC(=O)NC1CCC(C(F)(F)F)CC1)Cc1ccccc1 (stereo unspecified)	–	–
CC1CCCCC1NC(=S)NN (stereo unspecified)	–	–
COc1ccc(C(C)=O)cc1COc1ccccc1C#N	–	–
Cc1cc(C)c([N+](=O)[O-])cc1[N+](=O)[O-]	–	–
Cc1[nH]c2ccccc2c1C(=O)/C(C#N)=C\c1ccccc1Cl	–	–
Cc1cc(C)n(-c2ncnc3scc(-c4ccc(Cl)cc4)c23)n1	–	–
CC(Sc1ccc2c(c1)OCCCO2)C(=O)c1ccc(F)cc1 (stereo unspecified)	–	–
CO/C=C(/C(=O)OC)c1ccccc1Oc1cc(Oc2ccccc2C#N)ncn1	?	18µM
Cc1ccc(C2=NC(C(F)(F)F)(C(F)(F)F)c3c(n(-c4ccccc4)c(=O)[nH]c3=O)N2)cc1	–	–
O=c1[nH]c(CSc2ccc(F)c(Cl)c2)nc2ccsc12	–	–
Cc1ccccc1NC(=O)c1sc2nc3c(cc2c1N)CN(C(C)C)CC3	?	14µM
Cc1c(NC(=O)C2CCN(S(=O)(=O)Cc3ccc(F)cc3)CC2)c(=O)n(-c2ccccc2)n1C	–	–
COc1ccccc1/C=C/C(=O)c1ccc(C)cc1OC	–	–
CNC(=O)C(CCSC)NC(=O)c1ccc2ccccc2n1 (stereo unspecified)	–	–
COC(=O)c1ccc(COc2ccc3c(=O)c(-c4ccccc4OC)c(C)oc3c2)cc1	1µM	–
Cc1ccccc1OCC(O)Cn1c(=N)n(CCN2CCCCC2)c2ccccc21 (stereo unspecified)	–	–
Brc1n[nH]c(Br)n1	–	–
CCC(=O)N1CCC(C(=O)O)CC1	–	–
O=c1[nH]c(=O)n(Cc2ccccc2)c2c1C(C(F)(F)F)(C(F)(F)F)N=C(c1cccs1)N2	20µM	?
COc1ccccc1CCNC(=O)Cn1ccc2cc(S(=O)(=O)N3CCCCC3)ccc21	–	28µM
Cc1cccc(NC(=O)c2nc(S(C)(=O)=O)ncc2Cl)c1	?	35µM
O=C(Nc1c(NCc2ccccc2)c2ccccc2oc1=O)c1ccccc1F	–	–
COc1ccc2c(C)c(CCC(=O)N3CCOCC3)c(=O)oc2c1C	–	–
Cc1cc(C(C#N)c2ccc(Cl)cc2)c(Cl)cc1NC(=O)CCc1ccccc1 (stereo unspecified)	–	–
SMILES	FMDV FLuc	FMDV RLuc
c1ccc(OCCCN2CCC(c3nc4ccccc4s3)CC2)cc1	–	–
Cc1ccc([N+](=O)[O-])[c]2c1[O][Hg]2	2.82µM	?
CCc1ccc(Nc2nc(CSc3ccc(Cl)cc3)nc3sc4c(c23)CCC4)cc1	–	–[1.06 µM]
Clc1ccc(-c2csc3ncnc(Sc4nnc(C5CC5)o4)c23)cc1	25µM	20µM
CC(=O)Nc1ccc(S(=O)(=O)N2CCCCCC2c2ccc(C)s2)cc1 (stereo unspecified)	–	–
O=c1[nH]c(=O)n(-c2ccccc2F)c2c1C(C(F)(F)F)(C(F)(F)F)N=C(c1ccncc1)N2	–	–
COc1ccc(S(=O)(=O)N(C)C)cc1NC(=O)Cc1nn(C)c(=O)c2ccccc12	–	–
Cc1ccc(Cl)cc1-n1ncc2c(N3CCN(Cc4ccccc4)CC3)ncnc21	22.4µM	35.5µM
CC(=O)N1CCCc2ccc(NC(=O)c3ccc(C(F)(F)F)cc3)cc21	3.2µM	–
Cc1cc(C(=O)Cn2c(Cl)nc3c2c(=O)n(C)c(=O)n3C)c(C)n1CCc1ccccc1	28.2µM	7.94µM
CCS(=O)(=O)c1ncc(Cl)c(C(=O)Nc2c(C(=O)Nc3cccc(C)c3)oc3ccccc23)n1	–	–
O=C(NCc1cccc(Cl)c1)c1cc2ccc3cccnc3c2[nH]1	–	–
Cc1nc(C)c(CC(=O)Nc2nnc(C3CCCCC3)s2)c(=O)[nH]1	–	–
C=CCNC(=O)NC(=O)COC(=O)c1c(C)c(CC)nc2ccccc12	18µM	25µM
CONC(=O)CC(c1ccccc1)c1ccccc1	–	–
Cc1nc(Cl)c(C(=O)O)c(C)c1Cl	–	–
COc1cc(CC(=O)NC(C)c2cccs2)cc(OC)c1OC (stereo unspecified)	–	–
O=C(Cc1ccccc1)NC1CCN(c2ccc(S(=O)(=O)C(F)(F)F)cc2)CC1	3.2µM	3.5µM
CCCCNC1C2CC3CC(C2)CC1C3 (stereo unspecified)	–	–
CCN(C(=O)COc1ncnc2ccc(Br)cc12)c1ccccc1	–	–
COc1ccccc1NC(=O)CSc1ccc(-c2sc(C)nc2C)nn1	–	–
COc1ccc(OCCn2cc(C(C)=O)c3ccccc32)cc1	25µM	?
COc1ccc(C2=C(O)C(=O)N(Cc3cccnc3)C2c2ccccc2F)cc1 (stereo unspecified)	–	–
CCN1C(=O)c2ccccc2Sc2ccc(NC(=O)Cc3ccc(OC)c(OC)c3)cc21	–	–
CCOc1ccc(NC(=O)COc2ccc(OC)cc2)c2cccnc12	–	–
SMILES	FMDV FLuc	FMDV RLuc
Cc1cc(C(C#N)c2ccc(Cl)cc2)c(Cl)cc1NC(=O)c1cc(I)cc(I)c1O (stereo unspecified)	–[11.5 µM]	11µM
O=C(CSc1nc(=O)n(Cc2cccnc2)c2c1CCC2)Nc1cccc(Cl)c1	–	–
CCCC(NC(=O)Cn1c(=O)c2c(ncn2C)n(C)c1=O)c1ccccc1 (stereo unspecified)	–	–
Cn1c(=O)c2c(nc(Cl)n2CC(=O)c2ccc(C(C)(C)C)cc2)n(C)c1=O	?	11µM
CCC(C)S(=O)(=O)c1oc(-c2cccs2)nc1S(=O)(=O)c1ccccc1 (stereo unspecified)	32µM	–
CCc1ccc2c(CN(C)CCOc3cccc(C)c3)cc(=O)oc2c1	–	–
COc1ccc(NC(=O)COc2ccc(Cl)cc2)c2cccnc12	?	11µM
Cc1cc(-c2ccc(S(=O)(=O)N3CCN(c4cc(Cl)ccc4C)CC3)s2)on1	–	–
COc1cccc(N2CCN(c3ncc4c(n3)CCN(Cc3ccc(Br)cc3)C4)CC2)c1	7.1µM	4µM
CCOc1ccc(CN2CCN(c3ncnc4sccc34)CC2)cc1	1.1µM	0.89µM
CCOC(=O)c1ccc(NCc2ccnc(N3CCOCC3)c2)nc1	?	28µM
CCCn1nc(S(=O)(=O)N2CCCC2)c(C(=O)OCC)c1C	–	–
CC(C)NC(=O)/C(C#N)=C\c1cccc(/C=C(/C#N)C(=O)NC(C)C)c1	28µM	–
O=S(=O)(Nc1nc2ccccc2nc1Nc1ccc(F)cc1)c1cccc(Cl)c1	6.3µM	?
CCC(Sc1nncn1CCOC)C(=O)c1ccc(OC)cc1 (stereo unspecified)	–	–
COc1ccccc1C(=O)OC(c1ccc(NC(=O)c2ccc(OC(F)F)cc2)cc1)(C(F)(F)F)C(F)(F)F	–	–
S=c1sc2c(s1)SCCS2	–	–
COc1cccc(CNC(=O)Cn2ccc3cc(S(=O)(=O)N4CCCC4)ccc32)c1OC	–	–
CCOc1ccc(C2c3c(-c4ccccc4)n[nH]c(=O)c3Nc3nnnn32)cc1 (stereo unspecified)	–	–
Brc1cccc(N=Cc2c3ccccc3cc3ccccc23)c1	–	–
O=C(CS(=O)(=O)c1ccc(Br)cc1)c1ccccc1	–	–
CCOc1ccccc1NC(=O)Cn1nc(N2CCN(c3ccccc3)CC2)ccc1=O	–	–
COc1ccc(-c2nc(CS(=O)(=O)CC(=O)NCc3cccnc3)c(C)o2)cc1	–	–
COc1ccccc1NC(=O)Cc1nn(C)c(=O)c2ccccc12	10µM	10µM
CC(Nc1ccc([N+](=O)[O-])c2cnccc12)c1ccc(F)cc1 (stereo unspecified)	?	25µM
CC(CCc1ccccc1)NC(=O)NCc1ccncc1 (stereo unspecified)	–	–
